Activity calls are given as the source filed them.
What was measured:
[1] = test system: PRMT1 (protein arginine N-methyltransferase 1); assay: small molecules binding arginine methyltransferase PRMT1 – biochemical, small-molecule microarray, 635 nm fluorescence, primary screen (AID 1088); details: higher = more signal;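 further: binding of Prmt1 protein to compounds spotted on small-molecule microarray slides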
[2] = growth effects on S. cerevisiae YJM789 – YJM789 clinical isolate, OD600, 24 h, basal, primary screen (AID 1089); details: higher = more signal, called active from +8 up or from −8 down;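 further: growth of clinical yeast isolate S. cerevisiae YJM 789 seeded 1000 cells per well; test concentration not given here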
[3] = S. pombe growth modifiers, basal conditions – strain 972, OD600, 24 h, no modulator, primary screen (AID 1090);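 further: basal condition with compound alone and no growth modifier present; test concentration not given here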; details: S. pombe 972 growth, higher = more signal, called active from +8 up or from −8 down
[4] = budding yeast growth modifiers under rapamycin – strain BY4716, OD600, 96 h, primary screen (AID 1091); further: test concentration not given here; details: S. cerevisiae BY4716 + rapamycin, higher = more signal, called active from +8 up or from −8 down
[5] = molecular target: Torsin-1A-interacting protein 2 (Homo sapiens) (UniProt Q8NFQ8); assay: small molecules binding lysate-expressed LULL1 – cell lysate, human LULL1 lysate, 635/667 nm fluorescence, primary screen (AID 1092); details: small-molecule microarray, hLULL1 lysate binding, 635 nm fluorescence; higher = more signal;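 further: probe is lysate of COS7 cells overexpressing human LULL1; score merges per-feature 667 nm fluorescence with signal-to-noise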
[6] = optical density change of DRC41 E. coli – strain DRC41, OD650, 24 h, E. coli filamentation project, primary screen (AID 1093);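 further: MC1000 strain lacking acrAB efflux and sulA so SOS filamentation is blocked; test concentration not given here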; details: E. coli DRC41 growth, higher = more signal, called active from +8 up or from −8 down
[7] = probe aLefty2 binding to arrayed compounds – biochemical, biotinylated probe, 635/667 nm fluorescence, primary screen (AID 1094); details: small-molecule microarray, higher = more signal;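 further: score merges spot fluorescence near 667 nm with spot signal-to-noise ratio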
[8] = test system: Noggin (protein binding on small-molecule microarray); assay: small molecules binding Noggin protein – biochemical, 635/667 nm fluorescence, primary screen (AID 1095); details: 635 nm fluorescence, higher = more signal;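 further: score merges 667 nm feature fluorescence with signal to noise over triplicate slides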
[9] = molecular target: Neurogenic locus notch homolog protein 3 (Homo sapiens) (UniProt Q9UM47); assay: small molecules binding NOTCH3 protein – biochemical, 635/667 nm fluorescence, primary screen (AID 1096); details: small-molecule microarray, 635 nm fluorescence, higher = more signal
[10] = probe aEGFR binding to arrayed compounds – biochemical, biotinylated probe, 635/667 nm fluorescence, primary screen (AID 1097); details: small-molecule microarray, higher = more signal;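 further: probe is a biotinylated anti-EGFR antibody binding compounds printed on slides; score combines fluorescence near 667 nm and signal to noise of each spot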

Chain of Neurogenic locus notch homolog protein 3 (Homo sapiens) (Q9UM47 whole entry, looked up): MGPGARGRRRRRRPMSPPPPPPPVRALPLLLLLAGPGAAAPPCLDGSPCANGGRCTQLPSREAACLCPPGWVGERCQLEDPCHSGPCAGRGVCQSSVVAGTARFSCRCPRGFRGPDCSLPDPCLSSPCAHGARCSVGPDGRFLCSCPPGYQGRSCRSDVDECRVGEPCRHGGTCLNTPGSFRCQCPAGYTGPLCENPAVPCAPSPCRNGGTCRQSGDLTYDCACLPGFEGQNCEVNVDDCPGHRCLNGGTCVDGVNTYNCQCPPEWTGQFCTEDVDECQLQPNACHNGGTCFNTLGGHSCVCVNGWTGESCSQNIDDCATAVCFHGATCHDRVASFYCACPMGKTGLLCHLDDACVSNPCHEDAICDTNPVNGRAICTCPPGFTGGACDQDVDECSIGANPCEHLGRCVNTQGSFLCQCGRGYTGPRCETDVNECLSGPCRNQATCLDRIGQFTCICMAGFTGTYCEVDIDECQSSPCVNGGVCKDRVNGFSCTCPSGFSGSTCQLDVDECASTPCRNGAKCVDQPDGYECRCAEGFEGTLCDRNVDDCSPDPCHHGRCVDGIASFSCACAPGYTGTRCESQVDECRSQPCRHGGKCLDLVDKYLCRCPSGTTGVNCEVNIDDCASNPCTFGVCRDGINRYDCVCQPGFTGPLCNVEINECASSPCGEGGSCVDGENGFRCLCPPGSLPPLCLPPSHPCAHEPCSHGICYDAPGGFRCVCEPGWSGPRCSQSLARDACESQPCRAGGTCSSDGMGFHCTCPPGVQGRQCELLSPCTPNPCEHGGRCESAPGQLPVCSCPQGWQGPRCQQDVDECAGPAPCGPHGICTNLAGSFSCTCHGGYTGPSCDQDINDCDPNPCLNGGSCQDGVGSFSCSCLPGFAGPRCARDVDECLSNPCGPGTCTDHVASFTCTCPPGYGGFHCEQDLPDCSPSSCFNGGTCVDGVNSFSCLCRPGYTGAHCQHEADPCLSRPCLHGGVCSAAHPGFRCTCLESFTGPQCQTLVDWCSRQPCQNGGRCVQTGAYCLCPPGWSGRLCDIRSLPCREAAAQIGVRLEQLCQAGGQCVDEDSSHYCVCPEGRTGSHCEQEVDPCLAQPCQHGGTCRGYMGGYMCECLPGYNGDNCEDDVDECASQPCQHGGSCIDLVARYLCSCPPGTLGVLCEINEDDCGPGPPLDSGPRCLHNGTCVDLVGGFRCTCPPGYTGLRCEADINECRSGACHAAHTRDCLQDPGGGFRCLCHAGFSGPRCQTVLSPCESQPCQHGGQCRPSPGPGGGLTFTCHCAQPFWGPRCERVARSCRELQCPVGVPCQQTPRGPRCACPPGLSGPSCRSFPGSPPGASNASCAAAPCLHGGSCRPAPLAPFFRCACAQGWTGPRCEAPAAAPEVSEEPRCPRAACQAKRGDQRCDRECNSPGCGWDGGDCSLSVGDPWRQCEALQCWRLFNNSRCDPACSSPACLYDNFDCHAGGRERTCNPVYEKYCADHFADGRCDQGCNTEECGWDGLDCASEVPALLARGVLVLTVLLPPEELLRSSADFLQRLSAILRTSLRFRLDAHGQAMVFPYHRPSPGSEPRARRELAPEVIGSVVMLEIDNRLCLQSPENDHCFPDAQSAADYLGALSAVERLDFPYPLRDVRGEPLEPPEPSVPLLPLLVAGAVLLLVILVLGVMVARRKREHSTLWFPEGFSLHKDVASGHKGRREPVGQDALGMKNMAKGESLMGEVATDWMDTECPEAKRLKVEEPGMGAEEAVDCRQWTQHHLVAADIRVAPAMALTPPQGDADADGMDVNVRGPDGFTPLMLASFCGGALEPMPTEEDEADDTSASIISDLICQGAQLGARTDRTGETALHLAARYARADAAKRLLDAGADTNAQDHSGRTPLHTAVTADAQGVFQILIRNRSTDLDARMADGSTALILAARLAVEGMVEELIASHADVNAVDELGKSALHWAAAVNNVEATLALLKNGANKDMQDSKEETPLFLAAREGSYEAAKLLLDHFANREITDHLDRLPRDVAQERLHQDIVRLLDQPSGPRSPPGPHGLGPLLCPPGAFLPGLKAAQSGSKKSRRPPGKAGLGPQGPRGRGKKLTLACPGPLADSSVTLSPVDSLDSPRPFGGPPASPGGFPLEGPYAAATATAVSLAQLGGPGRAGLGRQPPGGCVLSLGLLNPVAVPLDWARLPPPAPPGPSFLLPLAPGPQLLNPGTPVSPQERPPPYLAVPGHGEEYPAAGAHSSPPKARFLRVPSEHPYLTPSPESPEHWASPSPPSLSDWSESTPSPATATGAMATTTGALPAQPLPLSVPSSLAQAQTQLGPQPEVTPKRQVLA
Chain of Torsin-1A-interacting protein 2 (Homo sapiens) (Q8NFQ8 whole entry, looked up): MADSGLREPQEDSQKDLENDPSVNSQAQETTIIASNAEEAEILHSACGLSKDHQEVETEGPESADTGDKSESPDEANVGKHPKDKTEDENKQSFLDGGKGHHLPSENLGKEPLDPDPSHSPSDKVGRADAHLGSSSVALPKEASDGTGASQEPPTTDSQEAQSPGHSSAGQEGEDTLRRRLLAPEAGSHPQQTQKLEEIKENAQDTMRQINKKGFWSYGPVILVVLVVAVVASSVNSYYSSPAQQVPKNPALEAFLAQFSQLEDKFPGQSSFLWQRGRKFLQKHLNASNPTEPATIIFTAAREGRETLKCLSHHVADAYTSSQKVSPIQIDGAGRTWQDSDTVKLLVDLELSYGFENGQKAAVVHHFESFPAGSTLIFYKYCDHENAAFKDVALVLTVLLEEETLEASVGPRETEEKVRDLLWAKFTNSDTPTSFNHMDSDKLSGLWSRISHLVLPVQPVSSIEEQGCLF

SMILES	composite z-score [1]	z-score [2]	z-score [3]	z-score [4]	composite z-score [5]	z-score [6]	composite z-score [7]	composite z-score [8]	composite z-score [9]	composite z-score [10]
C[N+](C)(C)CCCCCCNC(=O)[C@H]1C[C@H]2C(=O)N[C@@H](Cc3ccccc3)C(=O)N2[C@H]1c1cccc(OCCO)c1	1.15	-0.776 (inactive)	0.703 (inactive)	-0.282 (inactive)	3.05	-0.0145 (inactive)	0.0028	1.13	0.953	-0.0152
C=CC[C@@]1(C(=O)N2CCCCC2)N=C(c2ccc(OCCCO)cc2)O[C@@H]1c1ccccc1CN=[N+]=[N-]	1.55	-1.87 (inactive)	0.0315 (inactive)	0.819 (inactive)	3.67	0.912 (inactive)	0.178	0.648	1.08	0.0528
C=C[C@H](C)[C@@H](OC(=O)Nc1ccc(SC)cc1)c1ccc(O)c2ccccc12	1.28	-24.3 (active)	-20.7 (active)	-1.88 (inactive)	1.89	1.22 (inactive)	-0.0159	0.936	1.11	0.137
CO[C@H]1O[C@H](CO)[C@@H](OC(=O)Nc2cccc(F)c2)[C@H](OC(=O)Nc2ccccc2)[C@H]1OC(=O)Nc1ccccc1	1.54	1.63 (inactive)	1.1 (inactive)	5.68 (inactive)	3.37	-0.168 (inactive)	-0.0285	0.828	1.11	0.0778
CC(c1ccccc1)C(O)C1C=CC2C(=O)N(c3ccccc3)C(=O)C2N1Nc1ccccc1 (stereo not given)	1.54	0.205 (inactive)	1.23 (inactive)	0.442 (inactive)	3.62	-0.702 (inactive)	0.0008	0.833	1.05	0.0038
CCOC(=O)C[C@H]1[C@H](OC(=O)c2ccc(-c3ccccc3)cc2)[C@@H](NC(=O)c2ccccc2)c2cc(OCCCO)ccc2N1C(=O)c1ccc2ccccc2n1	0.316	-1.04 (inactive)	0.0452 (inactive)	0.545 (inactive)	1.23	-0.751 (inactive)	0.0769	0.0388	0.742	-0.0031
COc1cc2c(cc1O)C(c1cccs1)N(Cc1ccc([N+](=O)[O-])o1)CC2 (stereo not given)	0.298	-2.77 (inactive)	-4.47 (inactive)	-2.27 (inactive)	1.02	-0.73 (inactive)	0.156	-0.419	0.32	-0.0859
C=CCC(OC(C)=O)[C@@H]1[C@@H](N(Cc2cc3ccccc3o2)C(=O)Cc2ccc(OC)cc2)c2cc(OCCCO)ccc2N1C(=O)c1ccc2ccccc2c1 (stereo not given in full)	-0.843	-0.179 (inactive)	0.568 (inactive)	0.194 (inactive)	-0.266	-0.457 (inactive)	-0.0097	-0.104	-0.379	-0.201
CC[C@@H]1C=C(C(=O)O)[C@H](c2cccc3ccccc23)N1S(=O)(=O)c1ccc(C)cc1	0.479	-0.118 (inactive)	1.49 (inactive)	-0.168 (inactive)	3	-0.428 (inactive)	-0.0537	0.0891	0.814	-0.0356
COc1ccc([Si](C)(C)[C@@H]2[C@@H](CC(=O)N3CCC[C@H]3CO)O[C@]3(C(=O)N(Cc4cccc(I)c4)c4ccccc43)[C@H]2C)cc1	1.53	-1.23 (inactive)	0.0115 (inactive)	1.14 (inactive)	0.175	0.25 (inactive)	0.0678	1.62	1.08	0.0807
C=CC[C@]1(C(=O)NCc2ccccc2)N=C(c2ccc(OCCCO)cc2)O[C@H]1c1ccccc1CN=[N+]=[N-]	1.35	-0.755 (inactive)	-0.175 (inactive)	1.54 (inactive)	2.87	-0.765 (inactive)	0.0634	0.853	1.06	0.107
Cc1ccc(C2C3C(=O)CC4C(=O)N(c5ccccc5)C(=O)C4C3CN2S(=O)(=O)c2ccc(C)cc2)cc1 (stereo not given)	1.32	0.799 (inactive)	0.499 (inactive)	1.45 (inactive)	2.93	0.0125 (inactive)	0.571	0.0835	1.12	0.786
O=c1cccc(-c2ccccc2Cl)o1	0.023	-0.871 (inactive)	-0.463 (inactive)	2.12 (inactive)	0.551	-0.252 (inactive)	-0.127	0.466	-0.691	-0.139
CC(C)[Si](C#C[Si](C(C)C)(C(C)C)C(C)C)(O[C@H](C)c1cn(Cc2ccccc2)nn1)C(C)C	1.04	0.319 (inactive)	0.497 (inactive)	-0.109 (inactive)	1.92	1.32 (inactive)	-0.0936	0.369	0.928	0.0026
